This is a sample that favours compounds with a hit; in the whole collection about 4.1% have one here.
Gli-Sufu block – blocks Gli-Sufu signaling in a luciferase reporter; actives 0.74% (n = 340,000); inhibition, % at 5 µM; Sufu-KO-LIGHT fibroblasts, Gli luciferase reporter luminescence; AID 588413;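 active means inhibition above about 55%, limit read from the data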;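 further: 0% = DMSO-treated cells and 100% = wells with medium but no cells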
KLF5 inh – kruppel-like factor 5 inhibition; DLD-1 KLF5 promoter-luciferase reporter, luminescence; inhibition, % at 5 µM; actives 0.23% (n = 290,000);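 active means inhibition above a per-plate limit of that plate's mean compound inhibition plus 3 SD, cut at about 60% in these data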;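 further: 0% = DMSO wells and 100% = LY294002 at 200 µM; higher means less KLF5 promoter-driven luciferase light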
697 NFkB inh – lowers PMA/ionomycin-induced NF-kB signal in 697 B cells | 697 B-cell NF-kB luciferase reporter, 16 h | inhibition, % at 4 µM | actives 0.33% (n = 330,000) | AID 435022; in the data active means inhibition above about 35%
Jurkat NFkB inh – lowers PMA/ionomycin-induced NF-kB signal in Jurkat cells. PMA/ionomycin-induced NF-kB luciferase reporter, luminescence. inhibition, % at 4 µM. actives 0.53% (n = 330,000). AID 435003; in the data active means inhibition above about 50%
aSyn UTR inh – MLPCN primary screen, SNCA 5' untranslated region. alpha-synuclein 5'UTR reporter, inhibitor activity. inhibition, % (tested at 7.5 µM). actives 0.82% (n = 300,000). AID 1813; in the data active means inhibition above about 60%;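 further: H4 neuroglioblastoma cells stably carrying SNCA 5'UTR luciferase fusion; 0% = DMSO wells and 100% = positive control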
Mdm2-MdmX inh – human Mdm2/MdmX binding inhibition. O15151+Q00987. SaOS-2 split-luciferase Mdm2/MdmX complementation, luminescence. inhibition, % at 8 µM. actives 3% (n = 330,000). AID 485346;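 active means inhibition of at least 50% at 8 µM in the primary screen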
697 NFkB conf – lowers PMA/ionomycin-induced NF-kB signal in 697 B cells; shares compounds with 697 NFkB inh; 697 B-cell NF-kB luciferase, 16 h; inhibition, % at 4 µM; actives 35% (n = 2,000); in the data active means inhibition mostly above about 28%, no sharp cut-off; inactive means mostly below about 22%
Mdm2-MdmX conf – human Mdm2/MdmX binding inhibition, confirmed. shares compounds with Mdm2-MdmX inh. luminescent assay. inhibition, % at 8 µM. actives 55% (n = 10,000). AID 489028; in the data active means inhibition above about 40%
Full FLuc ctr – full-length luciferase inhibition in Mdm2/MdmX counter-screen; shares compounds with Mdm2-MdmX inh; actives 77% (n = 6,200); inhibition, % at 8 µM; SaOS-2 full-length luciferase counterscreen, luminescence; AID 504607;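 active means mean inhibition at 8 µM reaching about 37%, which flags the compound as non-specific, limit read from the data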;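 further: p53-null SaOS-2 cells with luciferase driven by a doxycycline-inducible promoter; compound on cells about two nights before reading with doxycycline added after day one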
The depositor's hits bear a star; i = inactive; . = not tested or not shown.

SMILES | Gli-Sufu block | KLF5 inh | 697 NFkB inh | Jurkat NFkB inh | aSyn UTR inh | Mdm2-MdmX inh | 697 NFkB conf | Mdm2-MdmX conf | Full FLuc ctr
O=C(NCc1nc2ccccc2[nH]1)C1=C[C@@H](C2CCCCC2)C[C@@H](OCc2ccc(CO)cc2)O1 | -2 | -6 | -16 | 12 | 25 | 37 | . | . | .
CCOC(=O)N=Nc1c(O)n(CC(=O)OC)c2ccccc12 | -15 | -11 | 13 | 10 | 3 | 1 | . | . | .
O=C(CCCN1C(=O)/C(=C/c2ccccc2Cl)SC1=S)Nc1ccccn1 | 9 | 20 | 46* | 12 | 42 | 67* | 68* | 55* | 21
O=C(Nc1ccc2c(c1)CCCN2C(=O)c1ccccc1)c1ccccc1Br | -9 | 24 | -333 | -13 | -8 | 79* | -180 | 46* | 77*
O=C(COC(=O)Cc1ccccc1F)Nc1cccc(S(=O)(=O)NC2=NCCCCC2)c1 | -3 | -27 | 10 | -1 | -7 | -12 | . | . | .
O=C(COc1ccccc1)NNc1nc2c(F)cc(F)cc2s1 | -19 | -46 | 5 | 1 | -38 | 18 | . | . | .
COc1cccc(/C=C2\SC(=S)N(CCCC(=O)NC3=NCCS3)C2=O)c1 | 4 | 16 | 42* | 14 | 55 | 63* | 51* | 15 | .
COc1ccc(N2CCN(C3CCCN(C(=O)CN4CCOC4=O)C3)CC2)cc1 (stereo not given) | 2 | -23 | 23 | 3 | -6 | 25 | . | . | .
Cc1cc(=O)[nH]c2c(C)cc(S(=O)(=O)N3CCCCC3)cc12 | 30 | -31 | 43* | -3 | 11 | 70* | 36* | 54* | 89*
CN1c2ccccc2C(C)(C)C12CC(c1ccc(S(=O)(=O)N3CCCCC3)cc1)=NO2 (stereo not given) | 18 | -9 | i | -54 | -16 | 65* | i | 74* | 74*
COCCNCC(=O)Nc1nc(C)cs1 | -3 | 2 | . | . | . | . | . | . | .
CCOC(=O)N1CCN(C(=O)c2ccc(Cn3c(=S)[nH]c4cc(OCC)c(OCC)cc4c3=O)cc2)CC1 | 13 | 2 | 37* | 21 | 34 | 54* | -4 | 31 | .
Cc1ccc(S(=O)(=O)N(CCCc2c(C)nc[nH]c2=O)c2ccccc2)cc1 | 12 | . | . | . | . | . | . | . | .
CN1CCN(C(=O)c2ccccc2N(Cc2ccccc2)S(=O)(=O)c2ccccc2)CC1 | 17 | -23 | 40* | 14 | -8 | -4 | 25* | . | .
CC1CCN(C(=O)c2cc3nc(-c4ccccc4)cc(-c4ccccc4)n3n2)CC1 | 12 | -13 | 35* | 15 | 43 | 44 | 15 | . | .
CCn1cc([N+](=O)[O-])c(C(=O)Nc2ccn(Cc3ccccc3)n2)n1 | -3 | 20 | -4 | 4 | -10 | -4 | . | . | .
CN1C(C(=O)N2CCc3ccccc3C2)=CC(c2ccc(F)cc2)=NS1(=O)=O | -27 | 2 | -17 | 7 | 18 | 0 | . | . | .
O=C1CC(C(=O)Nc2cccc(F)c2)n2c(nc3ccccc32)N1 (stereo not given) | 0 | 4 | 35* | -2 | -2 | 1 | -6 | . | .
CC(C)C(Sc1nc(-c2ccccc2)cc(-c2ccccc2)c1C#N)C(=O)O (stereo not given) | -2 | -23 | 3 | 6 | 7 | -5 | . | . | .
CCCCN=C1NC(=O)C(CC(=O)NCCc2ccc(OC)cc2)S1 (stereo not given) | 0 | -17 | 9 | 6 | -1 | 2 | . | . | .
COc1ccc(/C=C/c2ccccc2)cc1[C@H]1[C@H]2C=CC[C@@H](C)[C@@H]2C(=O)N1Cc1ccccc1 | 13 | . | 65* | 20 | 19 | 50 | 32* | 22 | .
Cc1cc(C)c(C(=O)NC2CCCc3c2cnn3-c2cccc(C)c2C)o1 (stereo not given) | 2 | 30 | -276 | 20 | 24 | 78* | -23 | 75* | 43*
Cc1cc(C(=O)COc2cccc([N+](=O)[O-])c2)c(C)n1C1CC1 | -69 | . | -106 | -57 | . | -88 | . | . | .
COC(=O)c1ccc(OC(C)C(=O)c2ccc(C)cc2)cc1 (stereo not given) | -6 | -31 | -16 | 6 | -4 | -15 | . | . | .
Cc1[nH]c2ccccc2c1/C=N/Nc1nc(Nc2ccc(F)cc2)nc(N2CCOCC2)n1 | 2 | 18 | 48* | 32 | . | 87* | 60* | 40 | 101*
SMILES | Gli-Sufu block | KLF5 inh | 697 NFkB inh | Jurkat NFkB inh | aSyn UTR inh | Mdm2-MdmX inh | 697 NFkB conf | Mdm2-MdmX conf | Full FLuc ctr
COc1cccc(/C=C2/SC(=S)N(CCCC(=O)Nc3ccc(O)cc3)C2=O)c1 | 49 | 40 | 80* | -8 | 50 | 100* | 74* | 85* | 3
COCCNC(=O)/C(C#N)=C/c1c(F)cccc1Cl | -1 | -6 | 21 | -8 | 23 | 10 | . | . | .
COc1ccc(-c2ccc(C(C)=O)cc2)cc1[C@H]1[C@H]2C=CC[C@@H](C)[C@@H]2C(=O)N1Cc1ccccc1 | 18 | . | 48* | 31 | 13 | 58* | 49* | 11 | .
O=C(NCc1ccccn1)c1cc(-c2ccc(-c3ccccc3)cc2)nc2ccccc12 | -53 | -75 | i | -53 | -14 | 84* | i | 61* | 54*
CCN(CC)CC(C)OC(=O)c1ccccc1Cl (stereo not given) | -6 | -5 | 6 | -21 | 19 | -11 | . | . | .
Cc1cccc(OCc2nnc(SCc3nc4ccccc4c(=O)[nH]3)o2)c1 | 4 | -8 | -7 | -11 | 16 | 17 | . | . | .
Cc1occc1C(=O)N=Nc1c(O)[nH]c2ccc(Br)cc12 | . | -12 | -68 | -62 | -237 | -116 | . | . | .
Cc1ccc(C(=O)C[n+]2cc(-c3ccc(C)cc3)n3c2CCCCC3)cc1 | 88* | 3 | 80* | 46 | 5 | 53* | 54* | 54* | 48*
CC(C)OCCCNC(=O)c1c(N)n(/N=C/c2ccccn2)c2nc3ccccc3nc12 | 12 | -9 | 44* | 39 | -22 | 64* | 37* | 52* | 63*
O=C(Cc1nc2ccccc2[nH]1)c1ccc(Br)cc1 | -15 | -26 | -1 | -23 | -190 | -6 | . | . | .
Cc1ccc(C2(c3ccc(C)cc3)CC2C(=O)Nc2ccc([N+](=O)[O-])cc2O)cc1 (stereo not given) | 22 | 3 | 97* | 23 | 67* | 96* | 97* | 93* | 49*
CCN(CC)S(=O)(=O)c1ccc(C2=NOC3(C2)N(C)c2ccccc2C3(C)C)cc1 (stereo not given) | 21 | -24 | -483 | -72 | 50 | 72* | i | 69* | 79*
COc1ccccc1OCC(=O)Nc1nc2c(s1)CCCC2 | -29 | -20 | -276 | -41 | -11 | 51* | -162 | 59* | 83*
COc1ccc(/C=C2/SC(=S)N(CCCC(=O)Nc3ccc(O)cc3)C2=O)cc1OC | 12 | -6 | 45* | -19 | 23 | 90* | 43* | 48* | 30
CN(C(=O)c1cncc(Br)c1)C1C2CC3CC(C2)CC1C3 (stereo not given) | 25 | -27 | -31 | -8 | -31 | -3 | . | . | .
CCOC(=O)/C(C#N)=C\c1cc(C)n(-c2ccccc2)c1C | 2 | -38 | -286 | -126 | -52 | 56* | -106 | 79* | 155*

Compound activity (PubChem)
